The values below come from PubChem BioAssay (NCI).

The panel holds about 83,000 compounds, 20% with a hit somewhere; the sample as a whole holds those more often.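 Cell lines were cultured in 96-well plates, exposed to a single compound concentration, and assessed for percent growth 48 hours later.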 Values without a mark were called inactive. Active and inactive are the calls of the source. The calls were made as follows: active = growth percent below 10; inactive = the rest.

Among the test systems are HCT-15 colon; HT29 colon; SNB-75 CNS; SNB-19 CNS; U251 CNS; PC-3 prostate; SK-MEL-5 melanoma; UACC-62 melanoma; LOX IMVI melanoma; SK-MEL-28 melanoma.
What all share (assay): NCI-60 one-dose screen, 48 h (100 = growth as untreated, 0 = no growth, -100 = all killed)
What all share (conditions): 10 µM unless noted

Turning to `Cc1cc(-c2ccc3nc(N)sc3c2)nc2ccc3[nH]ncc3c12`, the growth with HCT-15 colon is 33.9%; in the assay with HT29 colon, 21.1%; in the assay on SNB-75 CNS, -12.7% (active); in the assay with SNB-19 CNS, 39.8%; with U251 CNS it was 29.3%; with PC-3 prostate it was 62.5%. Moreover, the growth was 26.3% with SK-MEL-5 melanoma, 21.9% with UACC-62 melanoma, 43.8% with LOX IMVI melanoma and 38.4% in the assay with SK-MEL-28 melanoma.
`CC[C@@](C)(NC(=O)C(C)(C)NC(=O)[C@@H](NC(=O)[C@@H]1CCCN1C(=O)C(C)(C)NC(=O)[C@H](CC(C)C)NC(=O)CNC(=O)C(C)(C)NC(=O)[C@@H](NC(=O)C(C)(C)NC(=O)[C@H](CCC(N)=O)NC(=O)[C@H](C)NC(=O)C(C)(C)NC(=O)[C@H](C)NC(=O)C(C)(C)NC(=O)[C@H](C)NC(=O)C(C)(C)NC(C)=O)C(C)C)C(C)C)C(=O)N[C@@H](CCC(N)=O)C(=O)N[C@@H](CCC(N)=O)C(=O)N[C@H](CO)CC1CCCCC1`: the growth was 101% [5 µM] in the assay with HCT-15 colon; 23% [5 µM] with HT29 colon; 13.4% [5 µM] with SNB-75 CNS; 24.3% [5 µM] in the assay with SNB-19 CNS; 29.2% [5 µM] in the assay on U251 CNS; 15.5% [5 µM] in the assay on PC-3 prostate. The growth is -43.5% [5 µM] (active) with SK-MEL-5 melanoma, 31.1% [5 µM] with UACC-62 melanoma, 0.772% [5 µM] (active) with LOX IMVI melanoma and 26.9% [5 µM] in the assay on SK-MEL-28 melanoma.
Take `COc1cccc(/C=C/C(=O)c2ccc(NC(=O)COc3cccc4cccnc34)cc2)c1`: the growth was 94.8% with HCT-15 colon; 98.2% in the assay on HT29 colon; 97.4% in the assay with SNB-75 CNS; 95.9% with SNB-19 CNS; 97.2% in the assay with U251 CNS; 93.3% in the assay on PC-3 prostate. Further, the growth is 94.9% in the assay with SK-MEL-5 melanoma, 94.5% with UACC-62 melanoma, 78% with LOX IMVI melanoma and 104% with SK-MEL-28 melanoma.
With `CCOC(=O)c1c(NCC(=O)Nc2cccc([N+](=O)[O-])c2)sc2c1CCCC2`, the growth with HCT-15 colon is -42.4% (active); in the assay on HT29 colon, -71.5% (active); in the assay with SNB-75 CNS it was -48.6% (active); in the assay with SNB-19 CNS it was -17.3% (active); in the assay on U251 CNS, -26.5% (active); with PC-3 prostate it was -34% (active). Besides, the growth with SK-MEL-5 melanoma is -98.4% (active); in the assay on UACC-62 melanoma, -90.3% (active); in the assay on LOX IMVI melanoma, -73% (active); in the assay on SK-MEL-28 melanoma, -80.2% (active).
With `Fc1ccc(-c2cc3nc(C(Cl)Cl)nc(-c4cccs4)n3n2)cc1`, the growth with HCT-15 colon is 15.9%; in the assay on HT29 colon, 4.52% (active); in the assay with SNB-75 CNS it was 69.8%; in the assay on SNB-19 CNS, 9.61% (active); in the assay with U251 CNS, -3.12% (active); in the assay with PC-3 prostate, 1.42% (active). The growth was 92% in the assay on SK-MEL-5 melanoma, 45.8% with UACC-62 melanoma, 94.8% with LOX IMVI melanoma and 23.6% in the assay on SK-MEL-28 melanoma.
For the molecule `Cc1cn(-c2cc(NC(=O)c3cncc(C#Cc4cnc5ccc(OCCCS(C)(=O)=O)nn45)c3)cc(C(F)(F)F)c2)cn1`, the growth with HCT-15 colon is 37.8%; in the assay with HT29 colon it was 16.1%; with SNB-75 CNS it was 13.6%; in the assay with SNB-19 CNS, 18.8%; with U251 CNS, 26.8%; in the assay on PC-3 prostate it was 52.8%. Besides, the growth with SK-MEL-5 melanoma is 2.76% (active); with UACC-62 melanoma, 21.4%; in the assay on LOX IMVI melanoma, 9.26% (active); with SK-MEL-28 melanoma, 31.5%.
Regarding `Cc1ccc(C2CC(c3ccc(Nc4nc(NCCO)nc(Nc5ccc(Cl)cc5)n4)cc3)=Nc3c(N)nc(N)nc3N2)cc1` (stereo not given), the growth with HCT-15 colon was -81.7% (active); with HT29 colon it was -90.8% (active); in the assay on SNB-75 CNS, 112%; in the assay with SNB-19 CNS it was -90.3% (active); in the assay with U251 CNS it was -96.8% (active); in the assay with PC-3 prostate it was -32.7% (active). The growth is 67.5% with SK-MEL-5 melanoma, 107% in the assay on UACC-62 melanoma, -93.9% (active) in the assay with LOX IMVI melanoma and 110% in the assay on SK-MEL-28 melanoma.
As to `C/C=C/[C@@H]1C=C[C@@H]2C[C@H](C)CC[C@H]2[C@]1(C)/C(O)=C1/C(=O)[C@H](CO)N(C)C1=O`, the growth in the assay on HCT-15 colon was 39.4%; in the assay with HT29 colon, 61.9%; in the assay on SNB-75 CNS, 75.5%; in the assay with SNB-19 CNS it was 43.2%; with U251 CNS it was 47%; in the assay on PC-3 prostate, 45.7%. The growth was 52.4% in the assay with SK-MEL-5 melanoma, 46.9% in the assay on UACC-62 melanoma, 53.5% with LOX IMVI melanoma and 63.2% in the assay with SK-MEL-28 melanoma.
Regarding `COc1ccccc1N1CCN(C2=NN=C(c3cccc(Cl)c3)c3ccccc3C2)CC1`, the growth with HCT-15 colon was 15.8%; with HT29 colon, -3.52% (active); with SNB-75 CNS it was 19.7%; in the assay on SNB-19 CNS it was 41.2%; in the assay on U251 CNS it was 20.7%; in the assay with PC-3 prostate it was 23.5%. For the same molecule, the growth with SK-MEL-5 melanoma is -6.03% (active); with UACC-62 melanoma, 31.6%; in the assay on LOX IMVI melanoma it was 24.8%; in the assay on SK-MEL-28 melanoma it was 60.7%.
Consider `Cc1ccc(-c2cc3nc(C(Cl)Cl)nc(-c4ccccc4)n3n2)cc1`, for which the growth was 75.6% in the assay with HCT-15 colon; 74.9% in the assay with HT29 colon; 99.3% in the assay on SNB-75 CNS; 74.1% in the assay on SNB-19 CNS; 66.8% in the assay on U251 CNS; 79.3% in the assay on PC-3 prostate. For the same molecule, the growth in the assay on SK-MEL-5 melanoma is 92.2%; in the assay with UACC-62 melanoma, 91.9%; in the assay with LOX IMVI melanoma, 109%; in the assay on SK-MEL-28 melanoma, 101%.
Take `CC1=C2C(=C[C@@](C)(COS(N)(=O)=O)[C@@H]2O)C(=O)[C@](C)(O)C12CC2`: the growth was 67.6% in the assay on HCT-15 colon; 56.8% in the assay with HT29 colon; 72.6% in the assay with SNB-75 CNS; 72.4% in the assay on SNB-19 CNS; 71.8% with U251 CNS; 58.5% in the assay on PC-3 prostate. Moreover, the growth with SK-MEL-5 melanoma was 89.5%; in the assay with UACC-62 melanoma, 62.1%; with LOX IMVI melanoma, 77%; in the assay with SK-MEL-28 melanoma, 87.6%.
In the case of `CCOC(=O)c1c(NC(=O)c2ccc(F)cc2F)sc2c1CCC(=O)C2`, the growth is 80.6% with HCT-15 colon; 103% in the assay on HT29 colon; 94.3% in the assay with SNB-75 CNS; 67.2% in the assay on SNB-19 CNS; 53.5% in the assay with U251 CNS; 93.7% in the assay on PC-3 prostate. The growth is 98.5% in the assay with SK-MEL-5 melanoma, 83.4% in the assay on UACC-62 melanoma, 80.7% in the assay on LOX IMVI melanoma and 112% in the assay on SK-MEL-28 melanoma.
In the case of `CC1CCc2c(sc3nc(SCC(=O)N/N=C/c4cccc(O)c4O)n(-c4ccccc4)c(=O)c23)C1` (stereo not given), the growth in the assay on HCT-15 colon is 85.6%; in the assay with HT29 colon, 105%; in the assay with SNB-75 CNS it was 99.2%; in the assay with SNB-19 CNS, 98.1%; in the assay with U251 CNS, 90.9%; in the assay with PC-3 prostate, 76.8%. For the same molecule, the growth in the assay with SK-MEL-5 melanoma is 94.1%; in the assay with UACC-62 melanoma it was 84%; in the assay on LOX IMVI melanoma, 60.4%; in the assay on SK-MEL-28 melanoma it was 78.4%.
